# Screens deposited in PubChem by NMMLSC.
# A selection: hits, their analogues and other compounds. The true share with any hit is near 3.5%.
# BoNT F protease = BoNT F light chain protease inhibition; Multiplex microsphere protease cleavage assay, flow cytometry; inhibition, % at 10 µM; actives 0.22% (n = 360,000); in the data active = inhibition above about 35%, passing the limit was not always enough; inconclusive = no clear call, values can overlap the other calls; also: plate controls were buffer without enzyme for full effect and enzyme alone for no effect
# BoNT A protease = inhibitors of Botulinum neurotoxin A light chain protease; multiplex microsphere protease substrate cleavage, flow cytometry; inhibition, % at 10 µM; actives 0.17% (n = 360,000); AID 588499; also: plate controls were buffer without enzyme for full effect and enzyme alone for no effect
# Autofluor counter = counter-screen for toxin protease inhibitors: compound fluorescence | compound autofluorescence counterscreen, microsphere flow cytometry; active compounds read high | actives 3.1% (n = 360,000) | fluorescence intensity (no concentration beside the values) | AID 624483; in the data active = fluorescence intensity above about 16000; inconclusive = no clear call, values can overlap the other calls
# Anthrax LF prot = blocks Bacillus anthracis lethal factor protease | P15917 | multiplex microsphere protease cleavage assay, LF | inhibition, % at 10 µM | actives 0.12% (n = 360,000) | AID 588501; also: plate controls were buffer without enzyme for full effect and enzyme alone for no effect
# Target sequence (P15917 whole entry, looked up): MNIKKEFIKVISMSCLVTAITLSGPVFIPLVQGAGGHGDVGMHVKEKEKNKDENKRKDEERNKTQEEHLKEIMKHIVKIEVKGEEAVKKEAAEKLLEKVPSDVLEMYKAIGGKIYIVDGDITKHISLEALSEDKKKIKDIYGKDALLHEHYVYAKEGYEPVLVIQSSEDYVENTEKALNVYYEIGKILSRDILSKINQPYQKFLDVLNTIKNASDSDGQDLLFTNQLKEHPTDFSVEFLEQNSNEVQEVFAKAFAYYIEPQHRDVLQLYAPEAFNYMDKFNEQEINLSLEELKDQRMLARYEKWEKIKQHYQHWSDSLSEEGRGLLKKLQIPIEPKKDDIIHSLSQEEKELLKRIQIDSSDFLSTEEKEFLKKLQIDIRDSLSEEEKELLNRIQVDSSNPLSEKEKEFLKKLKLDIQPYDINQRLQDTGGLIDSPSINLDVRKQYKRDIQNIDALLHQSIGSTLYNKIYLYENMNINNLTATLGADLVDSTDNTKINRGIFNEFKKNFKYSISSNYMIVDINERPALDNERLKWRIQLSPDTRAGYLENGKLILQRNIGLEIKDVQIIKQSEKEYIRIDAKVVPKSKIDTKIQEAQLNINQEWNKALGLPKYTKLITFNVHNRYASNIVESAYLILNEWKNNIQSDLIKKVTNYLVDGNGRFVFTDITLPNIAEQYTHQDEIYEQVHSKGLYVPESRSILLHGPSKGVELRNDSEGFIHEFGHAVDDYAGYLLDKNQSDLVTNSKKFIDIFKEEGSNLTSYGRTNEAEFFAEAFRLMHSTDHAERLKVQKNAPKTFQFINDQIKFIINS
# The depositor's hits bear a star; u = inconclusive; x = no result shown; ! = a repeat was not active. Rule as the data show it, unless noted: active = inhibition above about 30%; inconclusive = no clear call, values can overlap the other calls; inactive = below that.
SMILES,BoNT F protease,BoNT A protease,Autofluor counter,Anthrax LF prot
O=C(Nc1cccc(C(F)(F)F)c1)c1ccc2nc(-c3ccco3)c(-c3ccco3)nc2c1,-6.9,63.4*,3371,28.5
CC(C)[C@H](NC(=O)c1ccco1)C(=O)OCC(=O)Nc1ccccc1OC(F)F,1.5,-0.9,4887,-8.1
CCOC(=O)N1CCN(S(=O)(=O)c2ccc(OCC(=O)OC)c(C)c2)CC1,-11.0,-6.7,25177*,-1.3
O=C1CCCN1CCCNc1nc(NCc2ccccc2)nc2ccsc12,3.9,-0.2,3784,-0.6
COc1cc(OC)c(C2C(C(=O)N3CCOCC3)=C(C)NC3=C2C(=O)CC(C)(C)C3)cc1OC (stereo not drawn),3.6,1.5,8576,4.8
CC(=O)N1CCN(C(c2ccccc2)c2ccccc2)CC1,x,-2.2,x,2.8
NS(=O)(=O)c1cccc(NC(=O)CN2CCc3ccccc32)c1,-9.8,-0.8,4906,-5.6
Cc1nn(Cc2c(F)c(F)c(F)c(F)c2F)c(C)c1NC(=O)c1ccc(COc2ccccc2Cl)o1,14.6,15.0,19196*,0.5
COc1cccc(-c2nnc(SCC(=O)Nc3cc(C)on3)n2C)c1,5.3,1.4,5759,-6.2
CC(=O)NC1C(c2nc3ccccc3s2)=C(c2ccccc2)C(=O)N1c1ccc(C)cc1 (stereo not drawn),-7.7,-0.1,4253,-10.4
CC(C)(C)CN1CCC(Oc2cccc(C(=O)N3CCC[C@H]3CO)c2)CC1,-1.6,0.3,4284,-1.1
CCS(=O)(=O)NCc1ccc2c(c1)cc(C)n2C,-115.9,10.4,4442,-72.5
N#Cc1nc(Cc2cccc3ccccc23)oc1NCC1CCCO1 (stereo not drawn),-2.7,0.6,21943*,-6.2
COCCNC(=O)C(c1ccco1)N(Cc1ccc(OC)cc1)C(=O)Cn1nnc2ccccc21 (stereo not drawn),38.9*,1.3,3406,2.9
CCC(C)N(CC(=O)NCc1ccc(OC)cc1)C(=O)c1csnn1 (stereo not drawn),8.5,u,16830*,-15.1
Fc1cccc(/C=N/Nc2nncc3ccccc23)c1,13.5,-1.2,3485,24.9
C=CCn1c(SCC(N)=O)nnc1-c1cc(Br)ccc1O,-0.7,u,21322*,-4.2
c1ccc(Cn2nnnc2-c2ccco2)cc1,-0.3,0.3,16264*,1.5
O=C(CC[C@H]1O[C@@H](n2cnc3c(NC(=O)c4ccccc4)ncnc32)[C@H](O)[C@@H]1O)NCc1nc2ccccc2[nH]1,-1.6,-0.5,5294,-5.3
COC(=O)c1ccc(NC(=O)CSCc2ccccc2)cc1,-3.1,0.7,2728,1.1
COc1ccc(NCc2nnc(SCC(=O)c3ccc(C)cc3)o2)cc1,5.4,-0.5,4313,-3.6
COc1cnc(-c2ccccn2)nc1Sc1ccc(Cl)cc1,-6.0,u,21806*,-1.7
N#CCSc1nc2cc(C(=O)N3CCCC3)ccc2c(=O)n1Cc1ccccc1,-21.1,-0.5,4971,-0.9
CCCCCCCCNC(=O)CCNC(=O)c1ccc(C(C)(C)C)cc1,-3.4,-1.7,16679*,-4.2
Cc1ccc(-n2ncc3c(NCc4ccccn4)ncnc32)c(C)c1,-18.9,-0.6,4026,-4.1
SMILES,BoNT F protease,BoNT A protease,Autofluor counter,Anthrax LF prot
CN(C(=O)c1ccc(NC(=O)Cc2ccc(NC(=O)C3CCCN(S(=O)(=O)c4cccc([N+](=O)[O-])c4)C3)cc2)cc1)C1CCCC1 (stereo not drawn),-4.5,-0.7,3128,4.1
Cc1c(CC(=O)O)c(=O)oc2c(C)c(OCc3ccc(F)cc3Cl)ccc12,34.6*,2.1,3385,8.6
COc1ccc(C2C(Oc3ccccc3)C(=O)N2c2cc(C)ccc2C)cc1OC (stereo not drawn),-2.8,-1.0,20605*,-11.4
CC(C)CCOc1ccc(C(=O)NCCC(=O)N2CCOCC2)cc1,5.7,3.6,21240*,-12.1
COc1cccc(C(=O)N(CN2CCCC2=O)c2cc(C)on2)c1,-0.7,u,22265*,1.1
CCCCCC(=O)N1CCN(CCN=CC2=C(O)CC(c3cccs3)CC2=O)CC1 (stereo not drawn),-2.2,0.4,19021*!,-3.3
COc1ccc(OC)c(N(/C(N)=N/c2nc(C)cc(C)n2)S(=O)(=O)c2ccc(NC(C)=O)cc2)c1,-5.5,0.1,2606,-7.8
CCCCNC(=O)Nc1ccccc1C(=O)Nc1ccc(OC)cc1,4.7,0.2,2230,-0.7
CN1CC=C2C(C#N)=C(N)C(C#N)(C#N)[C@H](c3ccoc3)[C@H]2C1,-21.8,0.7,2574,-0.4
CC1(Br)C(Sc2ccccc2[N+](=O)[O-])=Nc2ccccc21 (stereo not drawn),-1.8,0.0,5530,-2.2
CCNS(=O)(=O)c1ccc(NC(=O)CC(C)c2ccccc2)cc1 (stereo not drawn),-7.8,-0.6,2155,0.0
CC(C)N(C)C1CCN(C(=O)Nc2ccc(Cl)cc2)CC1,-5.0,-2.8,23132*,-5.6
C=CCn1c(SCC(=O)Nc2ccc3c(c2)OCCO3)nnc1-c1ccco1,1.0,-0.9,16334*,-2.7
C=CCN1C(=O)C(C)NC1=S (stereo not drawn),u,4.5,3631,-6.8
COc1ccc(NC(=O)NCc2ccncc2)c(OC)c1,-5.2,u,22838*,-3.4
O=C1CCCC/C1=C/Nc1ccc(C(=O)O)cc1,-5.2,-0.7,8291,3.7
CC(C)[C@H](NC(=O)OCc1ccccc1)C(=O)OCc1cc(=O)oc2cc(O)ccc12,0.3,-0.3,6468,2.6
O=C(NC1CCCc2ccccc21)C1CCN(S(=O)(=O)c2ccccc2)CC1 (stereo not drawn),0.9,1.1,10345,-2.8
CC1CC(C)(C)NC(=S)N1CC(=O)NCc1ccccc1Cl (stereo not drawn),-6.6,-0.1,2240,-0.5
COc1ccc(-c2nnn(CC(=O)N(C3CCCC3)C(C)C(=O)NC3CCCC3)n2)cc1OC (stereo not drawn),-7.6,-1.0,11381,-24.2
O=C(c1cc2ccccc2o1)N1CCN(S(=O)(=O)c2c(F)cccc2F)CC1,-84.4,-54.2,20189*,-14.2
CCC[C@@H]1CCCC/C=C\CCCC(=O)OCCN1C(=O)OC(C)(C)C,7.8,0.4,3695,1.4
O=c1[nH]cc(S(=O)(=O)N2CCCc3ccccc32)c(=O)[nH]1,6.4,0.7,5358,4.7
CCNc1nc(N2CCCCC2)nc(-n2nnc(C(=O)OCC)c2C)n1,-3.5,u,23587*,-3.6
COc1ccc(Cl)cc1NC(=O)CN(C)C(=O)Cn1cnnn1,6.9,-0.1,3499,-7.9
SMILES,BoNT F protease,BoNT A protease,Autofluor counter,Anthrax LF prot
CC(C)C(C(=O)Nc1ccc2c(c1)OCO2)N1C(=O)c2ccccc2C1=O (stereo not drawn),-0.5,u,20817*,-1.9
O=C(Nc1cccc(F)c1)C1CCN(C(=O)c2ccc(Br)cc2)CC1,-1.3,-0.7,23473*,0.8
CCc1ccc(/C=N/NC(=O)c2nnn(-c3nonc3N)c2C(C)C)cc1,-5.5,0.2,4491,-2.1
O=C(Nc1ccccc1-c1nc2ccccc2s1)c1ccco1,-4.7,-0.1,3130,-3.3
CCCC(C)C(=O)Nc1nnc(CCc2ccccc2)s1 (stereo not drawn),u,0.9,3352,-3.0
COc1cccc(/C=N/n2cnc3ccccc32)c1OC,8.2,8.8,16900*,-15.1
CCc1ccc(NC(=O)CC2C(=O)Nc3c2c(=O)n(C)c(=O)n3C)cc1 (stereo not drawn),6.9,2.9,22007*,0.8
Cc1cccc(OC(C)C(=O)N2CCCc3ccccc32)c1 (stereo not drawn),-6.8,0.3,2481,0.5
